The values below come from PubChem BioAssay AID686970 (National Center for Advancing Translational Sciences (NCATS), 2013).

Screen size: about 360,000 compounds; about 6,000 (1.7%) were called active. A call without a number means that no potency is given here. About 8% were inconclusive and are not listed. Calls follow the shape of the dose curve; as a rule, active = well fitted cell-killing curve with a large enough effect; inconclusive = small, poorly fitted or top-dose-only effect, or effect the other way; inactive = flat fitted curve, though single readings scatter. This excerpt belongs to a sample that is enriched for actives.
Potency is read from the fitted curve at half-maximal effect.

The nature of this assay: qHTS for induction of synthetic lethality in tumor cells producing 2HG: qHTS for the HT-1080-NT fibrosarcoma cell line. Also: nearly all actives have a fitted effect of over 55% in size. As to conditions: HT-1080-NT fibrosarcoma viability, CellTiter-Glo ATP luminescence, 48 h; series mostly up to 46.1 µM. The text has this:
Unbiased genomic sequencing for 22 glioma genomes found recurrent mutation of IDH1 on chromosome 2q33, a gene encoding the cytosolic isoform of IDH1 associated with the tricarboxylic acid cycle (TCA) that catalyzes the oxidative decarboxylation of isocitrate, yielding alpha-ketoglutarate and CO2 via NADP+ to NADPH conversion. Subsequent studies confirmed the recurrent IDH mutations in up to 70% of secondary gliomas and in 10% of AML cases. In addition, the somatic mutation of cancer-associated IDH1 is a point mutation resulting in various amino-acid substituents at Arginine132 (IDH1 R132), a key residue found in the enzyme's active site that when mutated, results in the loss-of-function in metabolizing isocitrate but confers a gain-of-function to produce the oncometabolite 2-hydroxyglutarate (2HG). This in effect defines IDH1 as an oncogene and provides an extraordinary opportunity to discover chemical probes against mutant IDH1 that may translate into much needed new therapies for glioma and AML patients.
This assay aims to perform a synthetic lethal screen for chemical probes specific for 2HG-producing tumor cells using matched paired cell lines (1) HT-1080-NT fibrosarcoma cell line that overproduces 2HG and (2) HT-1080-IDH1KD cell line which has IDH1 expression knocked-down. Desirable compounds are toxic to the NT fibrosarcoma cells but not to the IDH1KD cell line. The data in this AID corresponds to the results of the qHTS against the HT-1080-NT fibrosarcoma cell line.
[1] Dang L, Jin S, Su SM. IDH mutations in glioma and acute myeloid leukemia. Trends of Mol Med. 2010; 16(9): 387-97.
[2] Dang L et al. Cancer-associated IDH1 mutations produce 2-hydroxyglutarate. Nature. 2010; 465(7300):966.
NIH Molecular Libraries Probe Production Centers Network [MLPCN]
NIH Chemical Genomics Center [NCGC]
Assay Submitter (PI): Lenny Dang Ph.D., Agios Pharmaceuticals
Suspensions of trypsinized HT-1080-NT cells were dispensed into white, tissue culture-treated, solid 1536-well plates at 5uL/well (750 cells/well final concentration) in RPMI medium supplemented with 5% FBS. Plates were incubated at 37 degrees C for 2 hours, after which 23 nL of compounds or DMSO were delivered to each well using a pin tool. Plates were then incubated at 37 degrees C for an additional 48 hours. CellTiter-Glo viability reagent (Promega) was dispensed into wells (2.5uL/well) and incubated at room temperature for 10 minutes. The plates were measured on a PerkinElmer ViewLux plate reader for luminescent signal (clear filter, 1 sec exp). DMSO-treated control wells and media-only (no cells) control wells were used to normalize %Activity of identified toxic compounds; DMSO-treated wells corresponded to 0%Activity (100% viability), while media-only controls were used to normalize 100%Activity (0% viability).
Concentration-response curves were fitted to the signals arising from the resulting luminescence. The concentration-effect curves were then classified based on curve quality (r2), response magnitude and degree of measured activity, and compounds were subsequently categorized based on their curve class.
Turning to `C[C@@H]1C[C@@H]2O[C@H]2/C=C\C=C\C(=O)Cc2c(Cl)c(O)cc(O)c2C(=O)O1`, the Potency is 8.2 µM (active).
As for `c1ccc(C(CN2CCCCC2)c2ccccc2)cc1`, the Potency result was “inactive”.
The result for `CCCC(C)n1[nH]c(=O)c2c1NC(=O)CSC2c1ccc(OC)c(OC)c1` (stereo not given) reads “inactive”; that for `CCOC(=O)C1CN(C)CCC1=O` (stereo not given), “inactive”; that for `C[C@H]1CN([C@@H](C)CO)C(=O)CCCn2nncc2CO[C@H]1CN(C)C(=O)Oc1ccccc1`, “inactive”.
`Nc1ccc(Cc2ccc(N)c(Cl)c2)cc1Cl`: the Potency result is “inactive”.
For `CCc1cccc2c(C#N)cn(CC(=O)N3CCOCC3)c12`, the Potency result is “inactive”.
On to `O=c1[nH]c(CN2CC=C(c3ccccc3)CC2)nc2scc(-c3cccs3)c12`, for which the Potency entry was “inactive”.
For `C[C@]12CC[C@H](O)C[C@H]1CC[C@@H]1C2CC[C@]2(C)[C@@H](C3=CC(=O)OC3)[C@@H](O)C[C@]12O` (stereo not given in full), the Potency is 5.8 µM (active).
As for `O=c1c2ccccc2nc(CBr)n1-c1ccc(Cl)cc1`, the Potency result is “inactive”.
With `COC(=O)C1=C(c2ccc(OCc3ccccc3)cc2)C[C@@H]2CC[C@H]1N2C(=O)NCc1ccc(Cl)cc1`, the Potency result is “inactive”.
Regarding `O=C1C2CCN(CC2)C1(CO)CO`, the Potency entry was “inactive”.
As for `O=C(NC1CCCCC1)N1Cc2cc(N3CCCCC3)ccc2-n2nncc2C1`, the Potency result was “inactive”.
Next, `Cc1c(Oc2cc(NN3CCCCC3)c([N+](=O)[O-])cc2[N+](=O)[O-])cccc1[N+](=O)[O-]`: “inactive”; `COC(=O)C[C@H]1CC[C@H]2NC[C@@H](O)COC[C@@H]2O1`: “inactive”; `Cc1cc(-c2ccc(N)c(C)c2)ccc1N`: “inactive”.
The result for `CCN(N=Nc1nonc1OC)c1nonc1OC` reads “inactive”; that for `O=c1[nH]c2ccccc2n1C1CCN(C(c2ccccc2)c2nnnn2Cc2ccccc2)CC1` (stereo not given), 13 µM (active).
For `CCOC(=O)CNC(=O)N1Cc2cc(N3CCCCC3)ccc2-n2nncc2C1`, the Potency entry is “inactive”.
For the molecule `COC1C(O)C(C)OC(OC2CCC3(C=O)C(CCC4C3CCC3(C)C(C5=CC(=O)OC5)CCC43O)C2)C1O` (stereo not given), the Potency is 0.206 µM (active).
Regarding `COC1=CC=C2[C@H]3Cc4ccc(OC)c5c4[C@@]2(CCN3C)C1O5` (stereo not given in full), the Potency result is “inactive”.
Take `CCCCCCCCCCCCn1ccc(=N)cc1`: the Potency is 2.59 µM (active).
Consider `COc1cc(Cn2c(N)c(C(=O)NCc3ccco3)c3nc4ccccc4nc32)cc(OC)c1OC`, for which the Potency was 12.6 µM (active).
Next, `C=Cn1ccnc1P(=S)(c1cc(N(CC)CC)ns1)c1nccn1C=C`: “inactive”; `CC=C(C)C(=O)OC1CCN2CC=C(COC(=O)C(O)(C(C)OC)C(C)(C)O)C12` (stereo not given): “inactive”.
As for `CCN1C(=O)NC(=O)C2(CCCC2)C1=O`, the Potency result is “inactive”.
For `O=c1c2ccccc2nc(/C=C/c2ccc(F)cc2)n1-c1ccccc1O`, the Potency is 23.1 µM (active).
On to `CC1=CC(=Cc2sc3ccccc3[n+]2C)C=C(C)O1`, for which the Potency was 8.2 µM (active).
Turning to `O=c1c2ccccc2nc(/C=C/c2ccco2)n1-c1ccccc1O`, the Potency entry is “inactive”.
Regarding `COc1ccc(NC(=O)N2Cc3ccccc3-n3nncc3C2)cc1`, the Potency result is “inactive”.
On to `CC1CCCN1CCC(C(N)=O)(c1ccccc1)c1ccccc1` (stereo not given), for which the Potency entry is “inactive”.
For the molecule `COc1ccc2c(c1O)-c1cccc3c1[C@@H](C2)N(C)CC3`, the Potency entry was “inactive”.
On to `COC(=O)C1=C(c2ccc(Cl)c(C(F)(F)F)c2)C[C@@H]2CC[C@H]1N2C(=O)NC1CC1`, for which the Potency result was “inactive”.
Turning to `COc1cc(C2c3cc4c(cc3C(O)C3COC(=O)C23)OCO4)cc(OC)c1OC` (stereo not given), the Potency is 0.0058 µM (active).
With `Cc1ccc(OC(=O)N(C)C[C@@H]2OCc3cnnn3CCCC(=O)N([C@H](C)CO)C[C@@H]2C)cc1`, the Potency result is “inactive”.
As for `COc1ccc(CCn2c(O)c(C=NC3CC3)c(=O)[nH]c2=O)cc1OC`, the Potency result was “inactive”.
Turning to `CC(=O)OC1C2(CC3N4C(=O)C5(CO)SSC4(CC31O)C(=O)N5C)OC(C)C(C)(C)C2=O` (stereo not given), the Potency was 0.651 µM (active).
Next, `CCC1(C)CC(CCNCc2ccc(N(C)C)cc2)(c2ccc(F)cc2)CCO1` (stereo not given): “inactive”; `Oc1cc2c(cc1CN1CCN(c3ccccc3)CC1)OCO2`: “inactive”.
Take `C[C@]12CCC3C(CC[C@H]4C[C@@H](O)CC[C@]34C)C1C[C@@H](O)[C@H]2O` (stereo not given in full): the Potency entry was “inactive”.
Regarding `CCn1cc(CN2CCCC(C(=O)c3cccc(C(F)(F)F)c3)C2)cn1` (stereo not given), the Potency entry was “inactive”.
Turning to `Cc1ccc(Cn2nnnc2CN2CCC(n3nnc4ccccc43)CC2)cc1`, the Potency entry is “inactive”.
The result for `O=[N+]([O-])c1ccc(Cl)c(Cl)c1` reads “inactive”; that for `COC(=O)C1=C(c2ccccc2)C[C@@H]2CC[C@H]1N2C(=O)NCc1ccco1`, “inactive”; that for `COC1=C[C@@H]2[C@@H]3Cc4ccc(OC)c(O)c4[C@]2(CCN3C)CC1=O`, “inactive”.
Next, `c1ccc(N2Cc3ccccc3-n3nncc3C2)nc1`: “inactive”.
The result for `CC[C@H]1CC2CN3CCc4c([nH]c5ccccc45)C(C(=O)OC)(C2)C13` (stereo not given in full) reads “inactive”.
For `O=P(OC1=CCCCC1)(c1ccccc1)c1ccccc1`, the Potency entry was “inactive”.
Next, `COc1ccccc1OC(=O)c1ccc(C)c(S(=O)(=O)N2CCOCC2)c1`: “inactive”; `C[C@H]1CN([C@@H](C)CO)C(=O)CCCn2nncc2CO[C@H]1CN(C)C(=O)Oc1cccc2ccccc12`: “inactive”.
The result for `CSC1=NP(=S)(SC)N(C)c2nc3n(c21)CCC3` (stereo not given) reads “inactive”.
Consider `CC1([N+](=O)[O-])COP(=O)(Nc2ccc(F)cc2)OC1` (stereo not given), for which the Potency entry was “inactive”.
`Cc1nc2ccccc2c(=O)n1-c1ccc(Cl)cc1Cl`: the Potency entry is “inactive”.
Next, `COc1ccc(C2C=C(C)Oc3c2c(=O)oc2ccccc32)cc1OC` (stereo not given): “inactive”; `O=c1c2ccccc2[nH]c(=S)n1-c1cccc(Cl)c1`: “inactive”.
Take `CC(C)CN1Cc2cc(N3CCCCC3)ccc2-n2nncc2C1`: the Potency result is “inactive”.
With `C[C@]12CCC3C(CC[C@H]4C[C@@H](O)CC[C@]34C)C1CC[C@@H]2O` (stereo not given in full), the Potency entry is “inactive”.
For `CCOC(=O)C1=C(C)OC(N)=C(C(=O)OC)C12C(=O)Nc1ccc(Br)cc12` (stereo not given), the Potency result is “inactive”.
Next, `CCOC(=O)[C@]12Cc3cc(OC)ccc3[C@H]1N(C(C)C)C(=O)c1ccccc12`: 11.6 µM (active); `CC(=O)NCC1=C(c2ccc3ccccc3c2)C[C@@H]2CC[C@H]1N2Cc1ccco1`: “inactive”; `CCOC(=O)c1cccc(C2=C(CNC(=O)c3ccncc3)[C@H]3CC[C@@H](C2)N3Cc2ccccc2)c1`: “inactive”.
In the case of `CC(=O)c1c(O)n(C2CCCCCC2)c(=O)[nH]c1=O`, the Potency entry is “inactive”.
On to `CCOC(=O)[C@]12Cc3ccccc3[C@H]1N(C1CCCCC1)C(=O)c1cc(OC)ccc12`, for which the Potency was 5.8 µM (active).
The result for `O=c1[nH]c(O)c(C=Nc2cc(F)cc(F)c2)c(=O)[nH]1` reads “inactive”; that for `CN(C)CC1Oc2ccccc2OC1(O)c1ccccc1` (stereo not given), 8.2 µM (active); that for `COC(=O)C1=C(c2ccc(F)cc2F)C[C@@H]2CC[C@H]1N2C(=O)NC1CC1`, “inactive”.
Turning to `O=[N+]([O-])c1ccc(C2C3C(c4ccccc4)=NC4(CCCCC4)N32)cc1` (stereo not given), the Potency entry is “inactive”.
For the molecule `COC(=O)CN(CCCl)P1(=O)OCCCN1CCCl` (stereo not given), the Potency result is “inactive”.
The result for `CCOc1cccc(=NC2CCCCC2)c2c(C)[nH]c(C)c12` reads 20.6 µM (active).
Turning to `COc1cc(C(=O)N2Cc3ccc(Br)cc3-n3nncc3C2)cc(OC)c1OC`, the Potency result was “inactive”.
`c1cc2c(c(NC3=NCCCS3)c1)CCCC2`: the Potency entry is “inactive”.
With `COC(=O)C1=C(c2ccc(OCc3ccccc3)cc2)C[C@@H]2CC[C@H]1N2C(=O)NCc1cccc(F)c1`, the Potency entry was “inactive”.
Consider `CSCCC(c1nnnn1C(C)(C)C)N1CCC(n2c(=O)[nH]c3ccccc32)CC1` (stereo not given), for which the Potency entry is “inactive”.
`COc1ccc(-c2nn(CCC#N)cc2C(=O)Nc2ccc(C(C)=O)cc2)cc1`: the Potency result is “inactive”.
As to `CCOP(=S)(OCC)C(O)CCCCCn1c(=O)c(F)cn(C2CCCO2)c1=O` (stereo not given), the Potency result is “inactive”.
Consider `Cc1ncoc1C(=O)NCC1=C(c2cccc3ccccc23)C[C@@H]2CC[C@H]1N2Cc1ccco1`, for which the Potency result is “inactive”.
Next, `COc1ccc2c3c1O[C@H]1C[C@@H](O)C=C[C@@]31CCN(C)C2`: 8.2 µM (active); `CCOc1ccc(-c2cc(C)[n+](CCN(CC)CC)c(-c3ccc(OCC)cc3)c2)cc1`: 8.2 µM (active).
For the molecule `S=C(NCCc1ccccc1)N1Cc2cc(N3CCOCC3)ccc2-n2nncc2C1`, the Potency entry is “inactive”.
The result for `CC(=CCOc1ccc2ccc(=O)oc2c1)C1=CC(=O)C(C)(C)O1` reads “inactive”.
